Among the data in PubChem BioAssay (Tox21) are Potency values, retold here.

The structures appear in SMILES notation. Results filed as inconclusive are left out. A number with no mark means an inactive call. Calls of active or inactive are those of the source. Unless noted, the call rests on the fitted dose curve; in most records, active means well fitted curve in the direction sought with a large enough effect in the repeat runs; inconclusive means weak or mixed curves; inactive means no such curve, though single readings can be large; an effect the other way counts as inactive or inconclusive.

Assay [1] is described as follows: qHTS assay to identify small molecule antagonists of the estrogen related receptor (ERR) signaling pathway - cell viability counter screen (AID 1224818). Further: potency means the concentration at half of the fitted maximal effect. The essentials: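 ERR cells, 2,000 per well, compound added after 6 h and incubated 17.5 h at 37 C. Viability read by CellTiter-Fluor fluorescence after a further 30 min at 37 C.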
A short description of assay [2]: qHTS assay to identify small molecule antagonists of the estrogen related receptor (ERR) signaling pathway (AID 1224819; further: nearly all actives have a fitted effect of over 50% in size; further: potency means the concentration at half of the fitted maximal effect). The method in brief:
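ERR reporter cell line (NTP) plated at 2,000 cells/well, settled 6 h at 37C/5% CO2, then exposed to LOPAC compounds for 18 h at 37C. One-Glo luciferase luminescence read after 30 min at room temperature.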
Background: Quantitative high-throughput screening tests each substance at several concentrations.

Assay [3] in a line: qHTS assay to identify small molecule agonists of the estrogen related receptor (ERR) signaling pathway (AID 1224820). The method in brief:
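Quantitative HTS of the LOPAC library used NTP ERR reporter cells treated 18 h at 37 C. Signal is luminescence after One-Glo addition and a 30 min room-temperature incubation.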

The subject of assay [4] is estrogen-related receptor alpha (ERRalpha) with PGC-1alpha coactivator, human. Briefly: qHTS assay to identify small molecule antagonists of the estrogen related receptor signaling pathway with the pleiotropic PPARgamma coactivator (PGC) (AID 1224821; calls by dose curve; further: nearly all actives have a fitted effect of over 50% in size; further: potency means the concentration at half of the fitted maximal effect). The essentials:
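Quantitative HTS for antagonism: PGC/ERR cells received compounds after 6 h attachment and were incubated 18 h at 37 C, with luminescence (One-Glo) as the endpoint.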

Assay [5] can be described thus: qHTS assay to identify small molecule agonists of the estrogen related receptor signaling pathway with the pleiotropic PPARgamma coactivator (PGC) (AID 1224823). The essentials: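 Cell-based luciferase assay in the NTP-supplied PGC/ERR line, 2,000 cells/well; 18 h compound exposure at 37 C, luminescence after One-Glo.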
Assay [6] is described as follows: qHTS assay to identify small molecule antagonists of the estrogen related receptor signaling pathway with the pleiotropic PPARgamma coactivator (PGC) cell viability counter screen (AID 1224822; further: potency means the concentration at half of the fitted maximal effect). The method in brief: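 PGC/ERR cells rested 6 h, then compound-treated 17.5 h at 37 C. CellTiter-Fluor added for 30 min at 37 C, viability measured by fluorescence intensity.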

Consider `C[C@@H]1O[C@@H](O[C@H]2C[C@@H](O)[C@]3(CO)[C@@H]4C(CC[C@]3(O)C2)[C@@]2(O)CC[C@H]([C@@H]3COC(=O)C3)[C@@]2(C)C[C@H]4O)[C@H](O)[C@H](O)[C@H]1O` (stereo partly drawn), for which the Potency result in assay [1], in assay [3] and in assay [5] was “inactive” throughout. Also, the Potency is 1190 nM (active) in assay [2] and 3480 nM (active) in assay [4].
`CCN1C[C@@]2(COC)C3[C@@H](OC)C4[C@H]1C3([C@@H]1C[C@@]3(O)[C@H](OC(=O)c5ccccc5)[C@@H]1[C@]4(OC(C)=O)[C@@H](O)[C@@H]3OC)[C@H](OC)C[C@H]2O`: the Potency result in assay [1], in assay [2], in assay [3], in assay [4], in assay [6] and in assay [5] was “inactive” throughout.
For the compound `CC(N)Cc1c[nH]c2ccc(OCc3cccs3)cc12` (stereo not drawn), the Potency result in assay [1], in assay [2], in assay [3], in assay [4] and in assay [5] was “inactive” throughout.
With `COc1ccc2[nH]cc(CCN)c2c1`, the Potency entry in assay [1], in assay [2], in assay [3], in assay [4], in assay [6] and in assay [5] was “inactive” each time.
Turning to `CNc1ccc2oc(C[C@H]3O[C@@]4(CC[C@H]3C)O[C@H]([C@H](C)C(=O)c3ccc[nH]3)[C@H](C)C[C@H]4C)nc2c1C(=O)O`, the Potency in assay [1] is 10600 nM (active); in assay [2] it was 2370 nM (active); in assay [6], 9440 nM (active). Moreover, the Potency result in assay [3] and in assay [5] was “inactive” throughout.
`CC[C@@]1(O)C(=O)OCc2c1cc1n(c2=O)Cc2cc3ccccc3nc2-1`: the Potency result in assay [1], in assay [3], in assay [6] and in assay [5] was “inactive” throughout. In assay [2], the Potency is 123 nM (active).
On to `NC(N)=NOCC[C@H](N)C(=O)O`, for which the Potency result in assay [1], in assay [2], in assay [3], in assay [4], in assay [6] and in assay [5] was “inactive” each time.
